Among all 65,000 compounds or so, about 2,100 (3.2%) showed an effect of 50% or more. The median lay at about -52%. Many of the other results were omitted from the sample, so strong results are more common in it than they were.

The assay concerns Plasmodium falciparum. The assay is described as follows: Screen against P. falciparum Asexual Blood Stage (ABS), at 5uM. The class given is functional, Dd2. The conditions noted are these: tested at 5 uM.
With `CC[C@H]1CN2CC[C@H]1C[C@@H]2CNC(=O)Nc1ccccc1`, the INHIBITION is on record as -65.9%.

Consider `O=C1CC[C@@H]2[C@@H](CCN2Cc2ccccn2)N1CC1CC1`, for which the INHIBITION is listed as -65.4%. In the case of `CCN1CCN(Cc2nc(CC(C)C)no2)CC1`, the INHIBITION is on record as 34.7%. The same measure for `Cc1ccc(C)c(OCCNC(=O)[C@@H]2CCCCN2)c1`: 79.4%.

With `CNCc1cn(C[C@H]2C[C@@H]3CCN2C[C@@H]3C(=O)NC2CCCCC2)nn1`, the INHIBITION is -152%. The same measure for `CC1=N[C@@]2(CC[C@@H]3CN(CC(C)C)C[C@@H]32)C(=O)N1`: -40.1%. As for `NC(=O)C1(Cc2ccc(-c3ccccc3)cc2)CCNC1` (stereo unspecified), the figure is 92.7%. Regarding `COc1ccc(C2SCC(=O)Nc3n[nH]cc32)c(OC)c1OC` (stereo unspecified), the INHIBITION is -164%. As to `Cc1cc(N(C)C)nc(C2CCCNC2)n1` (stereo unspecified), the INHIBITION is on record as -54.7%. On to `CC[C@H]1CN2CC[C@H]1C[C@@H]2CNC(=O)c1ccco1`, for which the INHIBITION stood at -29.4%. `COc1ccc(OC)c(C2SCC(=O)Nc3n[nH]cc32)c1` (stereo unspecified): the INHIBITION was -130%. The same measure for `CCN(C)C[C@@H]1CN(Cc2cccc(Cl)c2)C[C@@H]1CO`: 83.6%; for `CN1CCN(C(=O)c2cn(Cc3ccccc3)c3ncccc23)CC1`: -70.4%. In the case of `Cc1ncsc1CN1C[C@@H](OCc2ccncc2)[C@H]2OCCC[C@H]21`, the INHIBITION is listed as -190%. In the case of `COc1ccc(CNC(C)Cn2cccn2)c(OC)c1OC` (stereo unspecified), the INHIBITION was determined as -37.6%.

For the compound `Cc1ccccc1-n1cc(C2=CCN(CCN3CCOCC3)CC2)cn1`, the INHIBITION was found to be -4.21%. The same measure for `COc1cc(CNC(c2ccccc2)c2nccn2C)cc(OC)c1` (stereo unspecified): 75.5%; for `CSc1ccccc1C(=O)C1CCCN(Cc2ccccn2)C1` (stereo unspecified): -41.1%; for `Cc1nc(C2(NCC(=O)NC(=O)NCC(F)(F)F)CCCCC2)no1`: -29.3%. As for `OCCN1CCC(CNCc2ccccc2OC(F)(F)F)CC1`, the figure is 95.8%; as for `CS(=O)(=O)NC[C@H]1OC[C@@H]2CN(Cc3cccnc3)CC[C@@H]21`, -58.6%. Regarding `COc1ccc(Cl)cc1CN(C)C(=O)CN1C(=O)CCC1C` (stereo unspecified), the INHIBITION is on record as -38.8%. The same measure for `CN1CCCc2c1nc1c(c2N)CCCC1`: 75.8%; for `Cc1noc(C)c1CN1CCO[C@H]2CN(CC3CC3)C[C@H]21`: 26.3%. The same measure for `Cc1cnc(N2C[C@H]3CCN(CC4CC4)C[C@H]3C2)nc1`: 65.5%; for `CS(=O)(=O)N[C@@H]1CN(Cc2ccncc2)C[C@@H]2CCCO[C@@H]21`: -73%; for `CCCN1CC[C@@H]2OC[C@H](C(=O)Nc3cccnc3)C[C@@H]2C1`: -131%. Regarding `CC(C)N1CCCC(Cc2nccnc2Cl)CC1` (stereo unspecified), the INHIBITION worked out at -7.14%. Take `O=C(N1CCCC1)N1C[C@@H]2CC[C@H]1CN(Cc1ccncc1)C2`: the INHIBITION was -121%.

Turning to `CCN(CC)C(=O)c1ccc(NC(=O)CNc2ccc(Br)cc2F)cc1`, the INHIBITION was -171%. As for `Cc1nc(C)c(C)c(N2CCC3(CCN(C)C3)C2)n1` (stereo unspecified), the figure is 19.5%; as for `O=C(c1ccccc1)N1CCOC2CNCC[C@H]21` (stereo partly specified), -28.1%; as for `Cc1cc(CN2C[C@@H]3COC[C@]3(COCc3csc(C)n3)C2)no1`, -58.8%. Turning to `O=C(NC1CC(F)(F)C1)[C@]12COC[C@H]1CN(Cc1cccnc1)C2`, the INHIBITION was -63.2%. The same measure for `Cc1cc(CNc2nccc(N)n2)c2[nH]c(C)c(C)c2c1`: 79.5%; for `O=C(c1cc2ccccc2[nH]c1=O)N1CCC2(CCCNC2)C1` (stereo unspecified): -49.9%.

Turning to `O=C1CSC(c2ccc(O)cc2)c2c(n(C3CCOCC3)[nH]c2=O)N1` (stereo unspecified), the INHIBITION is -92.3%. Take `CC(C)NC(=O)NC[C@H]1C[C@@H]2CCN1C[C@@H]2CN(C)c1ccccc1`: the INHIBITION was -37.9%. For `COCc1cncc2c1CCN(Cc1cnn(C)c1)C2`, the INHIBITION is recorded as -135%. With `CSc1ccc(C2SCC(=O)Nc3c2c(=O)[nH]n3C2CCOCC2)cc1` (stereo unspecified), the INHIBITION was -122%.

As for `O=C(NC[C@H]1C[C@@H]2CCN1C[C@@H]2CN1CCOCC1)Nc1ccccc1`, the INHIBITION was determined as -40.4%. The same measure for `CNC(=O)[C@H]1C[C@H]2OCC[C@H]2N(CC2CC2)C1`: -40%; for `CN(C)c1nccc(N(C)C2CCN(CC3CCOC3)CC2)n1` (stereo unspecified): -4.08%; for `O=C([C@@H]1C[C@@H]2CCN(Cc3ccccn3)C[C@H]2O1)N1CCCO1`: -36.6%. `CNC(=O)c1ccc2c(c1)C1(CCN(CC(C)C)CC1)C(=O)N2`: the INHIBITION is given as -15.5%. As for `c1cnc(N2CC[C@@H]3[C@@H]2CCN3Cc2cccs2)nc1`, the figure is -56.7%; as for `CNC(=O)[C@H]1C[C@@H]2CN(Cc3cccnc3OC)C[C@@H]2N1C(C)C`, 21.8%. The same measure for `O=C(CC1CCCC1)N1C[C@@H]2C[C@@H]1CN2`: -57.9%; for `O=C1N(c2ccsc2)CCC12CCCN(Cc1ccccn1)C2` (stereo unspecified): -30.2%; for `NC1CCN(C2CCN(c3ccc(-c4ccco4)cc3)CC2)CC1`: 80.3%. As for `COc1cc(OC)cc(C2SCC(=O)Nc3ccsc32)c1` (stereo unspecified), the INHIBITION came to -38.5%. The same measure for `COc1c(C)cnc(CN(C)C2CCCCC2)c1C`: 76.7%; for `CO[C@H]1CCN(Cc2cccs2)[C@@H]2CN(Cc3ccncc3)C[C@H]12`: 61.5%. As to `Cn1cc(C(=O)NCc2cncc3c2CCNC3)cn1`, the INHIBITION is -118%. The same measure for `O=C(Nc1cccc(F)c1)N1CCC(CO)(Nc2ccccc2)CC1`: -35.15%. As to `CN1CCN(c2ccc(F)cc2C(N)=O)CC1`, the INHIBITION is -105%. Regarding `O=C(CC1CC1)N1C[C@H]2CCN[C@H]2C1`, the INHIBITION is recorded as -62.6%.

Turning to `CCCC12CN3CC(C)(CN(C1)C3c1[nH]c(=O)[nH]c(=O)c1C)C2=O` (stereo unspecified), the INHIBITION is recorded as -167%. For the compound `Cc1csc([C@@H]2C[C@@H]3CCN(Cc4cc(C)on4)C[C@H]3O2)n1`, the INHIBITION is recorded as -19.3%. `CC(C)(C)CC(=O)N1C[C@H]2CCN[C@H]2C1`: the INHIBITION was -36.7%. The same measure for `Cc1nc2sccn2c1CN(CCCN(C)C)Cc1ccco1`: 86.2%; for `Cc1c(C2N3CC4(C)CN2CC(C)(C3)C4=O)[nH]c(=O)[nH]c1=O` (stereo unspecified): -53.4%.

Take `CCc1cccc(NC(=O)CCN2CC=C(c3cnn(C)c3)CC2)c1`: the INHIBITION is -33.3%. As for `O=C1CO[C@@H]2CN(Cc3cccs3)C[C@H]2N1Cc1cccnc1`, the figure is -28.4%; as for `COc1ccccc1CN(C)C(=O)CN1CC(n2nc(C)cc2C)C1`, 78.2%. The same measure for `COc1ccc(C(=O)C2CCCN(Cc3cnn(C)c3C)C2)c(OC)c1` (stereo unspecified): 39.5%; for `Cc1cc(CN2CC[C@@H]3O[C@@H](c4nnc(C)o4)C[C@H]3C2)no1`: -68.8%. For `Cc1ccc(-c2ccnc3cc(CC(=O)N4CCN(C)CC4)nn23)cc1`, the INHIBITION was -116%.

With `CC(=O)C1(c2ccccc2)CCN(C(=O)C2CNCCO2)CC1` (stereo unspecified), the INHIBITION is -81.4%. Regarding `CCOc1cccc(CN2CCCC(Nc3ccc(F)cc3)C2)c1O` (stereo unspecified), the INHIBITION came out at 86.3%. As for `CCOc1ccccc1CNCC1CCN(CC(C)O)CC1` (stereo unspecified), the figure is 75.9%; as for `CN(C)C(=O)[C@H]1C[C@@H]2CCN(Cc3ccncc3)C[C@H]2O1`, -59.7%. In the case of `Cc1ncsc1CN1C[C@@H](OCc2ccccn2)[C@H]2OCCC[C@H]21`, the INHIBITION is recorded as -244%. The same measure for `CN1CCN(Cc2ccccc2CNC(=O)c2cc(Br)ccc2F)CC1`: 77.5%; for `Cc1cnn(CCNCc2nccn2Cc2ccccc2)c1`: 83%; for `CCS(=O)(=O)N1CCC2(C1)C(=O)N(C)CCN2Cc1ccncc1` (stereo unspecified): -177%. As for `Fc1cnc(N2CCN3C[C@H](Oc4cncnc4)C[C@H]3C2)nc1`, the figure is -74.8%; as for `CC(C)N1CCCC1c1nc(N(C)C)ncc1I` (stereo unspecified), 70.7%; as for `CC(NC1(CNS(=O)(=O)N(C)C)CCCC1)c1ccccc1` (stereo unspecified), 78.7%. The same measure for `COc1ncccc1CN1CCC2(CC1)COCCN2C`: -36%.

Consider `c1cc(COC[C@H]2CCC[C@]23CNCCO3)ccn1`, for which the INHIBITION was determined as 14.9%. As for `Cc1cccn2cc(CC(=O)N(CCN(C)C)CC3CCCO3)nc12` (stereo unspecified), the figure is -84.6%; as for `Cn1cccc1C(=O)N1CCN2C[C@H](Oc3cccnc3)C[C@H]2C1`, 30.4%. Regarding `CCC(C)Oc1ccc(CNCCc2c[nH]cn2)cc1Cl` (stereo unspecified), the INHIBITION is recorded as 91.9%.

As to `c1cc(CO[C@H]2CC[C@H]3[C@H]2OCCN3Cc2nccs2)ccn1`, the INHIBITION was -84.3%. For `COc1cc(OC)c(C2Nc3cc(Cl)ccc3C3=NCCN32)cc1OC` (stereo unspecified), the INHIBITION is reported as 81.7%. Regarding `O=C(CC1CC1)N[C@@H]1CN(Cc2ccccn2)C[C@@H]2CCCO[C@@H]21`, the INHIBITION is given as -65.3%. The same measure for `c1cncc(CO[C@H]2CN(Cc3ccco3)[C@@H]3COC[C@H]23)c1`: -14.4%; for `O=C(N1CCCC1)N1C[C@@H]2CCNC[C@@H]21`: -67.9%. With `CCN1CCCN(S(=O)(=O)c2cc3ccccc3o2)CC1`, the INHIBITION is 84.3%. Regarding `CN(C)[C@@H]1CCN(C(=O)Cc2ccc(F)cc2)[C@H]1Cc1ccncc1`, the INHIBITION was 5.44%. Consider `FC(F)(F)c1ccc2nc([C@H]3CCN(C4CCCCC4)C3)[nH]c2c1`, for which the INHIBITION is given as 83.6%. Consider `CN(C)Cc1cncc2c1CCN(CC(=O)N(C)C)C2`, for which the INHIBITION is on record as -114%. `Cc1noc(C)c1CN1CCCC2(CCN(C(=O)C3CC3)C2)C1` (stereo unspecified): the INHIBITION was found to be 12.9%. Consider `c1cc(CN2C[C@@H]3COC[C@]3(COCC3CC3)C2)ccn1`, for which the INHIBITION came to -11.9%.

As to `O=C(C1CCOCC1)N1CCC2(CCNCC2)C1`, the INHIBITION is -36.9%. For the compound `COc1ccc(CNC(C)Cn2cccn2)cc1OC` (stereo unspecified), the INHIBITION is recorded as -66.8%. The same measure for `c1cnc(N2CCC3(CC2)CN(CC2CC2)c2ccccc23)nc1`: 86.3%; for `CC1(C)CN(C(CNC2=NCCN2)c2ccc(Cl)cc2)CCO1` (stereo unspecified): 83%; for `COCCOc1ccccc1CNCC1COC2(CCCC2)O1` (stereo unspecified): 74.3%. The same measure for `O=C(c1cscn1)N1CCN2C[C@H](OCc3cccnc3)C[C@H]2C1`: -55.9%.
